Screening results as filed in PubChem.
Pf growth 48h – Primary qHTS for delayed death inhibitors of the malarial parasite plastid, 48 hour incubation; Potency, µM (titrated, usually from 28.7 µM), for inactives: top-dose activity change, negative = inhibition, usual class: inhibitors; 310,000 tested, 5.9% active; P. falciparum luciferase growth in erythrocytes, 48 h; further: potency means the concentration at half of the fitted maximal effect; on the % scale 0 is the no-effect control and ±100 the full control effect
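Luciferase-expressing P. falciparum in infected erythrocytes (2% hematocrit, 0.1% parasitemia final) in RPMI 1640/0.5% Albumax were exposed to compound for 48 hours at 37 C, 5% CO2; growth read as luminescence.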
Shiga toxin inh – A qHTS for Small Molecule Inhibitors of Shiga Toxin; Vero cells, Shiga toxin protein synthesis inhibition reporter; inhibition, % at 38.7 µM; 290,000 tested, 9.2% active; in the data active means inhibition mostly above about 28%, no sharp cut-off; inactive means mostly below about 43%; further: 0% is about no effect
AMA1-RON2 inh – qHTS for Inhibitors of AMA1-RON; Towards Development of Antimalarial Drug Lead: Primary Screen | AlphaScreen AMA1-biotinylated RON2 peptide binding | 360,000 tested, 0.2% active | Potency, µM (top dose mostly 58.2 µM), without a hit: at the highest dose activity change, negative = inhibition, hits mostly inhibitors | Plasmodium falciparum AMA1 (3D7) - RON2 peptide interaction;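 further: potency means the concentration at half of the fitted maximal effect; 0% = vehicle wells and -100% = peptide control; nearly all actives have a fitted effect of over 45% in size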
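AMA1 (3D7) with his tag at 25 nM final met compounds first, then biotinylated RON2 peptide at 25 nM; detection used donor plus acceptor beads, 10 µg/mL apiece, read by AlphaScreen after 30 min at room temperature.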
SARS PLP yeast – qHTS of Yeast-based Assay for SARS-CoV PLP. Potency, µM (doses to about 32.9 µM), for the others: top-dose activity, positive = growth rescue, most hits filed as activators. AID 485353, 2010. S. cerevisiae expressing SARS-CoV PLpro, growth rescue. 330,000 tested, 0.19% active; calls by dose curve; further: potency means the concentration at half of the fitted maximal effect; 0% is about no effect; nearly all actives have a fitted effect of over 55% in size
Cycloheximide cs – Cycloheximide Counterscreen for Small Molecule Inhibitors of Shiga Toxin; max response, %; cell reporter, cycloheximide protein synthesis inhibition counterscreen; 300,000 tested, 12% active; AID 2314, 2010; in the data active means max response mostly above about 13%, no sharp cut-off; inactive means mostly below about 14%; further: read at 38.3 µM for the half of the compounds with a filed dose; 0% is about no effect
Pf growth 96h – Primary qHTS for delayed death inhibitors of the malarial parasite plastid, 96 hour incubation | P. falciparum luciferase reporter growth, 96 h | Potency, µM (top dose mostly 28.7 µM), without a hit: at the top dose activity change, negative = inhibition, actives largely listed as inhibitors | 320,000 tested, 6.9% active; further: potency means the concentration at half of the fitted maximal effect; on the % scale 0 is the no-effect control and ±100 the full control effect
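Infected RBCs, 2% Hct / 0.05% parasitemia final; luciferase-reporter P. falciparum; cpd 96 h, 37 C, 5% CO2; luciferase detection reagent; luminescence.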
Starred values were filed as active, the others as inactive; [ ] = dose if it differs, or a comment. In the library only some 19% were active in any assay of this set; here they are far more common. Unless noted, the call rests on the fitted dose curve; in most records, active means well fitted curve in the direction sought with a large enough effect; inconclusive means small, poorly fitted or top-dose-only effect, or another doubt; inactive means no such curve, though single readings can be large; an effect the other way counts as inactive or inconclusive.

O=c1oc(-c2cc3ccccc3o2)nc2sc3c(c12)CCCC3 was read as Pf growth 48h 16.8%, Shiga toxin inh 36.4, AMA1-RON2 inh -1.7%, SARS PLP yeast 2.7%, Cycloheximide cs 19.1 and Pf growth 96h 49.3%.
c1ccc(CSc2nnnn2-c2ccc3c(c2)OCCO3)nc1 was read as Pf growth 48h 25.8%, Shiga toxin inh 42.9, AMA1-RON2 inh 0.0%, SARS PLP yeast -4.5%, Cycloheximide cs 21.4* and Pf growth 96h 8.5%.
For CN1CCn2cnc(C(=O)N3CCN(c4ccccc4)CC3)c2C1=O the results were AMA1-RON2 inh -1.9%.
CCOC(=O)c1cc2c(C)n(-c3ccc(C)cc3)c(C)c2ccc1=O was read as Pf growth 48h inconclusive, Shiga toxin inh 119.8*, AMA1-RON2 inh -23.0%, SARS PLP yeast -18.8%, Cycloheximide cs 35.2* and Pf growth 96h 0.0%.
`COc1ccc(CCN2C(=O)CSC2=Nc2ccc(C(C)C)cc2)cc1OC` gave Pf growth 48h 10.4µM*, Shiga toxin inh -1.7, AMA1-RON2 inh inconclusive, SARS PLP yeast -1.0%, Cycloheximide cs -2.8 and Pf growth 96h inconclusive.
Screening O=C(c1ccc(OC2CCN(C/C=C/c3ccc(F)cc3)CC2)cc1)N1CCCC1 returned Pf growth 48h 8.28µM*, Shiga toxin inh -5.7, AMA1-RON2 inh -5.7%, SARS PLP yeast -3.8%, Cycloheximide cs -1.7 and Pf growth 96h 4.15µM*.
Screening COC(=O)c1cc(NC(=O)Nc2cccc(Cl)c2)ccc1Cl returned Pf growth 48h 9.28µM*, Shiga toxin inh 73.1, AMA1-RON2 inh -13.7%, SARS PLP yeast -21.6%, Cycloheximide cs 21.8* and Pf growth 96h 14.7µM*.
For Oc1ccc2ccccc2c1CNc1ccc(Br)cc1 the results were Pf growth 48h 28.6%[0.00184 µM], Shiga toxin inh -5.3, AMA1-RON2 inh -10.5%, SARS PLP yeast 0.9%, Cycloheximide cs 5.4 and Pf growth 96h 1.4%.
`Cc1noc(C)c1COc1ccccc1C(=O)Nc1ccc(C(N)=O)cc1` gave Pf growth 48h -15.9%, AMA1-RON2 inh 0.0%, SARS PLP yeast -12.7% and Pf growth 96h inconclusive.
COC(=O)NCC(C)OC(=O)Nc1cccc(Cl)c1 (centres undefined) was read as Pf growth 48h 28.4%, Shiga toxin inh 20.5, AMA1-RON2 inh 16.7%, SARS PLP yeast 2.3%, Cycloheximide cs 10.7* and Pf growth 96h inconclusive.
`O=C(CC(=O)Nc1ccc(F)cc1)Nc1ccc(F)cc1` gave Pf growth 48h 26.4%, Shiga toxin inh -0.7, AMA1-RON2 inh 0.8%, SARS PLP yeast 1.0%, Cycloheximide cs -0.8 and Pf growth 96h 36.8%.
`CCOc1cc(CNc2ccccc2SC)ccc1O` gave Pf growth 48h -9.4%, Shiga toxin inh -9.0, SARS PLP yeast 1.0% and Cycloheximide cs 22.7.
O=C(CCCOc1ccccc1)Nc1ccc(Cl)cn1 was read as Pf growth 48h 20.4%, Shiga toxin inh 63.8*, AMA1-RON2 inh 9.2%, SARS PLP yeast -0.6%, Cycloheximide cs 29.6* and Pf growth 96h 74.3%.
CCS(=O)(=O)/N=C(\N)c1ccccc1 was read as Pf growth 48h 7.6%, Shiga toxin inh 22.2, AMA1-RON2 inh 9.6%, SARS PLP yeast 6.2%, Cycloheximide cs 30.1* and Pf growth 96h 37.9%.
Screening CCN(CC)c1ccc(/C=c2\sc3nc4ccccc4n3c2=O)c(O)c1 returned Pf growth 48h 8.28µM*, Shiga toxin inh 38.0*, AMA1-RON2 inh 42.1%, SARS PLP yeast 0.1%, Cycloheximide cs 18.6 and Pf growth 96h 10.4µM*.
CC(C)NC(=O)C(c1ccc(F)cc1)N(Cc1ccco1)C(=O)CCC(=O)Nc1ccccn1 (centres undefined) was read as Pf growth 48h -9.2%, Shiga toxin inh -7.7, AMA1-RON2 inh 20.8%, SARS PLP yeast 0.8%, Cycloheximide cs -5.9 and Pf growth 96h -17.4%.
`CSc1nnc2c(n1)c(C)nn2-c1ccc(C)cc1` gave Pf growth 48h 36.6%, Shiga toxin inh 23.0, AMA1-RON2 inh -11.4%, SARS PLP yeast 2.7%, Cycloheximide cs 19.6* and Pf growth 96h -16.9%.
`O=C(Nc1cccc(Cl)c1)c1nc[nH]c1C(=O)N1CCc2ccccc2C1` gave Pf growth 48h 30.7%, AMA1-RON2 inh 15.7%, SARS PLP yeast -1.0% and Pf growth 96h inconclusive.
For O=C(c1cc(C(=O)NCc2ccc(Cl)cc2)c(=O)n(Cc2ccc(Cl)cc2)c1)c1cc(F)ccc1O the results were Pf growth 48h 2.94µM*, Shiga toxin inh -4.4, AMA1-RON2 inh 6.0%, SARS PLP yeast -20.6%, Cycloheximide cs -1.4 and Pf growth 96h 1.47µM*.
CCCc1c(C(=O)Nc2ccc(F)cc2F)cnn1-c1ccccc1 was read as Pf growth 48h -2.6%, Shiga toxin inh 12.4, AMA1-RON2 inh 13.2%, SARS PLP yeast -0.7%, Cycloheximide cs 16.9* and Pf growth 96h -6.9%.
For Cc1ccc(C(=O)NCC(=O)OCC(=O)Nc2ccccc2C#N)s1 the results were Pf growth 48h inactive, Shiga toxin inh 10.4, AMA1-RON2 inh -3.4%, SARS PLP yeast 1.9%, Cycloheximide cs 1.7 and Pf growth 96h 136.3%.
O=C(COC(=O)c1ccccc1Br)Nc1ccccc1F was read as Pf growth 48h 2.6%, Shiga toxin inh 56.9*, AMA1-RON2 inh 18.7%, SARS PLP yeast -3.3%, Cycloheximide cs 55.1* and Pf growth 96h -7.1%.
Screening CCOc1ccc(-c2cn3ccccc3n2)cc1 returned Pf growth 48h -2.4%, Shiga toxin inh 37.4, AMA1-RON2 inh 0.0%, SARS PLP yeast -3.4%, Cycloheximide cs 6.3 and Pf growth 96h -5.8%.
Screening Cc1nc2sccn2c1P(c1c(C)nc2sccn12)c1c(C)nc2sccn12 returned Pf growth 48h 8.28µM*, Shiga toxin inh -12.2, AMA1-RON2 inh -0.2%, SARS PLP yeast 9.8%, Cycloheximide cs -0.9 and Pf growth 96h inconclusive.
For Cc1ccccc1S(=O)(=O)Cc1ccc(C(=O)NCc2cccs2)o1 the results were Shiga toxin inh -8.1, AMA1-RON2 inh -10.5%, SARS PLP yeast 8.4%, Cycloheximide cs -2.9 and Pf growth 96h inconclusive.
For CN(Cc1nc2c(s1)CCCC2)C(=O)CCc1nnc(-c2ccccc2)o1 the results were Pf growth 48h 30.2%, Shiga toxin inh 60.6*, AMA1-RON2 inh 1.6%, SARS PLP yeast 1.1%, Cycloheximide cs 22.6* and Pf growth 96h 9.28µM*.
